The campaign covered roughly 310,000 compounds. About 1,600 (0.52%) were called active.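 How the source made its calls: active means activation above the mean of controls blocked by dofetilide plus 5 SD; inactive means the rest.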 The list comes from a sample in which actives are over-represented; it also holds similar structures and randomly drawn compounds.

Sequence of Voltage-gated inwardly rectifying potassium channel KCNH2 (Homo sapiens) (Q12809 whole entry, looked up): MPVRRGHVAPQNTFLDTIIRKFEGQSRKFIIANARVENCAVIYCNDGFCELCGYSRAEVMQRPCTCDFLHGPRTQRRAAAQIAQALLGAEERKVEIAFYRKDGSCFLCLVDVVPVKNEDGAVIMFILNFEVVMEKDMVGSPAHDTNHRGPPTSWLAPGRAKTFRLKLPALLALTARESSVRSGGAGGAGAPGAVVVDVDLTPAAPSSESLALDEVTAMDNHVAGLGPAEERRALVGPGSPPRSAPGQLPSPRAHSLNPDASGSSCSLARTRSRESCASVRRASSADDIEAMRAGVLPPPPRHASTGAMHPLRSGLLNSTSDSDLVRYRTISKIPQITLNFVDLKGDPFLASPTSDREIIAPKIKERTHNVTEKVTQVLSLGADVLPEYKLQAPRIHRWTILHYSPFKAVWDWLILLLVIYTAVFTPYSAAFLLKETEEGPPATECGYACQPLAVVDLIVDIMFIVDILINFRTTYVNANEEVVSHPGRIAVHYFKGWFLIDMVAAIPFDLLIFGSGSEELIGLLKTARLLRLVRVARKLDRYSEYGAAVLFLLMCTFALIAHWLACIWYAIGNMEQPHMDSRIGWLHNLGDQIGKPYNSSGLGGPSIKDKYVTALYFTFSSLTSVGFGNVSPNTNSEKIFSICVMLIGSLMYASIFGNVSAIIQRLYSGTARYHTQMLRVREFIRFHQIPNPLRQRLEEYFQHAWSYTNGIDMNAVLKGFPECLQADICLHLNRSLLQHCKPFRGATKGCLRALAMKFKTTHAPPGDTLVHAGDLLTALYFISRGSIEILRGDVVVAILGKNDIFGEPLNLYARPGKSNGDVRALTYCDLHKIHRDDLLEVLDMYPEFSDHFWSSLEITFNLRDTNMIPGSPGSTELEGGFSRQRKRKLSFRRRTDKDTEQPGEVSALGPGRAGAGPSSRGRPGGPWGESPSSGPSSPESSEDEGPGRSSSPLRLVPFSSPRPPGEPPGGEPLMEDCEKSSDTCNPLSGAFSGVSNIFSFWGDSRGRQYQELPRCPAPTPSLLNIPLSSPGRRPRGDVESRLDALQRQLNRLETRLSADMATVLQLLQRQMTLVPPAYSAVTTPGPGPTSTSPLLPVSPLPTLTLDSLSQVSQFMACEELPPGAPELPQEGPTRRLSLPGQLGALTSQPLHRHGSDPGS

This experiment has as its target Voltage-gated inwardly rectifying potassium channel KCNH2 (Homo sapiens) (UniProt Q12809). The experiment is described as follows: compounds relieving dofetilide block of hERG – cell-based, CHO-hERG, FluxOR thallium flux, dofetilide IC70, primary screen (AID 1511).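 Further: thallium influx through hERG after potassium depolarization seen as dye fluorescence rise.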 The following applies: dofetilide IC70 present, at 10 µM, active compounds read high. In general terms: hERG is a cardiac potassium channel; its block is linked to QT prolongation.
Consider `O=C(O)c1ccccc1-c1ccccc1C(=O)NCCc1ccccc1`, for which the activation (rescue from dofetilide block), less the hit threshold is -5.86% (inactive). With `O=C(COC(=O)c1ccco1)NCc1ccc(Cl)cc1`, the activation (rescue from dofetilide block), less the hit threshold was -0.71% (inactive).

Take `Cc1ccc2nc(-c3ccccn3)cc(C(=O)Nc3ccc4c(c3)OCO4)c2c1`: the activation (rescue from dofetilide block), less the hit threshold is -4.32% (inactive). Consider `CN(C)CCCn1c(=O)n(Cc2ccccc2)c(=O)c2c3c(sc21)CCCCC3`, for which the activation (rescue from dofetilide block), less the hit threshold is -10.2% (inactive).

As for `Cc1ccc(N(CC(=O)Nc2cc(C)cc(C)c2)S(=O)(=O)c2cccc3nonc23)cc1`, the activation (rescue from dofetilide block), less the hit threshold was 4.86% (active). The figure for `CCOc1ccc(C(C)=O)cc1COC(=O)CNC(=O)c1cccs1` is -15.3% (inactive); for `Cc1cc(O)c(C(=O)/C=C/c2c(F)c(F)c(F)c(F)c2F)c(=O)o1` it is -23.3% (inactive); for `CC1(C)Cc2c(sc(NC(=O)C(=O)N3CCOCC3)c2C#N)CO1` it is -11.7% (inactive). Consider `Cc1cc(C)c(NC(=O)CS(=O)CC(=O)Nc2cccnc2)c(C)c1` (stereo unspecified), for which the activation (rescue from dofetilide block), less the hit threshold is 7.98% (active). With `NC(=O)COc1ccc(C23CC4CC(CC(C4)C2)C3)cc1`, the activation (rescue from dofetilide block), less the hit threshold was -4.82% (inactive).

With `COC(=O)C(C)N=Cc1ccccc1` (stereo unspecified), the activation (rescue from dofetilide block), less the hit threshold is -14% (inactive). Next, `Cc1ccc(S(=O)(=O)N(C)CC(=O)OCC(=O)N2CC(=O)Nc3ccccc32)cc1`: -8.2% (inactive); `CCc1ccc(NC(=O)C(=O)N/N=C(\C)CC(=O)NCCOC)cc1`: 6.83% (active); `Brc1ccc(Nc2c3c(nc4ncnn24)CCC3)cc1`: -14.2% (inactive). `COc1ccc(C(=O)N2CCCN(C)CC2)c(OC)c1`: the activation (rescue from dofetilide block), less the hit threshold is 0.38% (inactive). As for `CN(c1ccccc1)S(=O)(=O)c1cc(C(=O)OCC(=O)N2CCN(C(=O)c3ccco3)CC2)ccc1Cl`, the activation (rescue from dofetilide block), less the hit threshold is 5.23% (active). As to `O=C(CN1CCN(S(=O)(=O)c2cc(Cl)ccc2Cl)CC1)c1ccc(O)c(O)c1`, the activation (rescue from dofetilide block), less the hit threshold was -1.99% (inactive). Regarding `CCOC(=O)C1CCN(c2c(Nc3cc(C)cc(C)c3)c(=O)c2=O)CC1`, the activation (rescue from dofetilide block), less the hit threshold is -11.1% (inactive).

Take `O=c1c2cc(Br)ccc2nc(-c2cccc(Cl)c2)n1O`: the activation (rescue from dofetilide block), less the hit threshold is 59% (active). Take `COc1nc(NC2CCCCC2)nc(N2CCCCCC2)n1`: the activation (rescue from dofetilide block), less the hit threshold is -7.83% (inactive). Take `CCC1(C)Cc2c(sc3[nH]c(=S)n(Cc4ccccc4)c(=O)c23)CO1` (stereo unspecified): the activation (rescue from dofetilide block), less the hit threshold was 32.2% (active).

Turning to `CCCCCN1CC(O)=C(c2ccccc2)C1=N`, the activation (rescue from dofetilide block), less the hit threshold was 5.35% (active). Next, `O=Cc1c(NCCc2cccc(F)c2)c2ccccc2[nH]c1=O`: -6.93% (inactive); `CCOC(=O)N1CCN(C(=O)CN(c2ccc(C)c(C)c2)S(=O)(=O)c2ccccc2)CC1`: -9.17% (inactive). Next, `CC(=O)Cc1nsc(NC(=O)c2ccc(Cl)cc2Cl)n1`: -13.1% (inactive); `Cc1nn(-c2cc(Cl)ccc2N)c(=O)c2ccccc12`: 7.47% (active); `O=C1NC(c2ccccc2)Oc2ccccc21` (stereo unspecified): -10.1% (inactive). Next, `CCN(CC)CCCNC(=O)c1c(O)c2cc(F)cc3c2n(c1=O)C(C)CC3` (stereo unspecified): -2.1% (inactive); `COc1ccc(CNC(=O)C(C)n2nc(C)c3c(C)n(-c4ccccc4)nc3c2=O)c(OC)c1` (stereo unspecified): -10.8% (inactive); `NC1=NN(c2cccc(C(=O)O)c2)C(=O)C1`: -7.19% (inactive).

Consider `O=C1CCN(CCc2ccccc2)CCN1CCOc1ccccc1`, for which the activation (rescue from dofetilide block), less the hit threshold was -5.23% (inactive).

With `Nc1nc(-c2ccccc2)cc(-c2ccccc2)n1`, the activation (rescue from dofetilide block), less the hit threshold was -6.21% (inactive). In the case of `COc1ccc(CCNC(=O)C(=O)Nc2ccc3nc4n(c(=O)c3c2)CCCCC4)cc1OC`, the activation (rescue from dofetilide block), less the hit threshold is -11.8% (inactive).

`CC(C)CCNC(=O)C1CCC(CNc2c(N3CCC(C)CC3)c(=O)c2=O)CC1` (stereo unspecified): the activation (rescue from dofetilide block), less the hit threshold is -6.27% (inactive). The figure for `CCC(=O)Nc1cccc(NC(=O)CSc2nnnn2C2CCCC2)c1` is -7.7% (inactive). Next, `Cc1cccc(C(=O)NC(=S)N(C)C2CCCCC2)c1`: 11.6% (active).

Regarding `CCC(C(=O)N1CCOCC1)n1c(C(=O)OC)cc2occc21` (stereo unspecified), the activation (rescue from dofetilide block), less the hit threshold was -6.73% (inactive). Consider `CC(C)c1ccc2c(c1)c(SC(C)(C)C)c(CC(C)(C)C(=O)O)n2Cc1ccc(Cl)cc1`, for which the activation (rescue from dofetilide block), less the hit threshold was 26.6% (active). For the compound `CC1CCN(S(=O)(=O)c2ccc3ncn(CC(=O)N(C)C4CCCCC4)c(=O)c3c2)CC1`, the activation (rescue from dofetilide block), less the hit threshold is -5.76% (inactive). Next, `COc1ccc(-c2cc(C(=O)N(C)Cc3ccccc3)c3ccccc3n2)cc1`: -21.9% (inactive); `CC1CCCN(C(=O)c2ccc3c(c2)C(=O)N(CCC2=CCCCC2)C3=O)C1` (stereo unspecified): -17.2% (inactive). The figure for `Fc1ccc2nc(Nc3nc4c(s3)CCCC4)sc2c1` is 10.5% (active). The figure for `Cc1cc(OCCN2CCCC2)cc(C(C)C)c1` is -6.59% (inactive); for `Cc1ccc(NC(=O)Nc2cccnc2)cc1` it is -1.84% (inactive); for `Nc1nc(SCC(=O)N2CCN(S(=O)(=O)c3ccc(Cl)cc3)CC2)n[nH]1` it is -4.93% (inactive).

For the compound `Cc1cc(NC(=O)CSc2nc3ccccc3n2CC(C)C)no1`, the activation (rescue from dofetilide block), less the hit threshold is -8.27% (inactive). For the compound `CC(C)C(=O)Nc1nnc(Sc2ccc(N(C)C)cc2)s1`, the activation (rescue from dofetilide block), less the hit threshold was -6.31% (inactive). In the case of `COC(=O)c1cn(C)c2ccc(S(=O)(=O)N3CC(C)CC(C)C3)cc2c1=O` (stereo unspecified), the activation (rescue from dofetilide block), less the hit threshold is -10.9% (inactive). Next, `CCNC(=S)Nc1ccc(OC(F)(F)F)cc1`: -17.9% (inactive).

On to `Cn1c(CC(=O)Nc2ccc(F)cc2)nnc1SCC(=O)NC1CCCCC1`, for which the activation (rescue from dofetilide block), less the hit threshold is -1.47% (inactive). The figure for `O=C(Nc1ccc(-c2cscn2)cc1)C1CCCN(Cc2ccc(CO)o2)C1` (stereo unspecified) is -2.17% (inactive). Next, `O=C(CN(CC1CCCO1)C(=O)CNS(=O)(=O)c1ccc(F)cc1)NCc1ccco1` (stereo unspecified): 4.78% (active); `COc1cc(OC)cc(/C(N)=N/O)c1`: -15.6% (inactive); `Oc1ccc(N=Nc2nccs2)c(O)c1`: -0.07% (inactive). Turning to `O=C(O)c1ccc(Cn2c(=S)[nH]c3cc(Cl)ccc3c2=O)cc1`, the activation (rescue from dofetilide block), less the hit threshold is -3.87% (inactive). In the case of `OC(c1nnc(-c2ccccc2)o1)c1cccs1` (stereo unspecified), the activation (rescue from dofetilide block), less the hit threshold is -10.2% (inactive).

Turning to `CCOc1ccc(N=C2SC(C(=O)O)CC(=O)N2C)cc1` (stereo unspecified), the activation (rescue from dofetilide block), less the hit threshold was -10.3% (inactive). Take `O=C(NCc1ccccn1)c1c(O)c2c([nH]c1=O)CCCC2`: the activation (rescue from dofetilide block), less the hit threshold was -0.66% (inactive). The figure for `Cc1nc2ccc(C(=O)O)cc2[nH]1` is 6.97% (active); for `CCCCNC(=O)c1ccc(-n2c(=S)[nH]c3ccccc3c2=O)cc1` it is -10.5% (inactive).

In the case of `Cc1ccc(NC(=O)CCC(=O)c2ccc(Br)cc2)cc1`, the activation (rescue from dofetilide block), less the hit threshold is 1.34% (inactive). For the compound `COc1ccc(COC(=O)N/N=C(\C)CC(=O)Nc2ccc(Cl)cc2)cc1`, the activation (rescue from dofetilide block), less the hit threshold was -11.8% (inactive). As for `O=C(Cn1ccc2cc(S(=O)(=O)N3CCCC3)ccc21)NCc1ccccc1`, the activation (rescue from dofetilide block), less the hit threshold was -5.85% (inactive). The figure for `CN(C)c1cc(N)c2ccccc2n1` (tested in a mixture with another compound) is 5% (active); for `CC1CCCCC1NC(=O)c1cn(C)c2ccc(S(=O)(=O)N3CCOCC3)cc2c1=O` (stereo unspecified) it is -5.24% (inactive). Consider `CCOC(=O)C1CCN(C(=O)COc2cccc3ccccc23)CC1`, for which the activation (rescue from dofetilide block), less the hit threshold is -10.3% (inactive). Next, `Cc1cccc(NC(=S)NC(=O)c2ccc(Br)o2)c1`: 17.4% (active); `C=Cn1cc[n+](CC(=O)c2ccc(OC)c(OC)c2)c1`: -13.3% (inactive); `Cc1cc(C)c2c(=O)[nH]c(SCC(=O)Nc3ccc(Br)cc3)nc2n1`: -11.1% (inactive).

`COc1ccc(S(=O)(=O)N2CCOC2CNC(=O)C(=O)NCc2ccncc2)cc1OC` (stereo unspecified): the activation (rescue from dofetilide block), less the hit threshold was -6.76% (inactive). The figure for `Cc1ccc(NC(=O)CSCC(=O)NC2CCCCC2)cc1` is -3.26% (inactive); for `O=C(COC(=O)c1cnc(Cl)c(Cl)c1)NCc1ccco1` it is 40.4% (active).

In the case of `CCN1CCCC1CNC(=O)Cn1cnc2ccc(S(=O)(=O)N3CCC(C)CC3)cc2c1=O` (stereo unspecified), the activation (rescue from dofetilide block), less the hit threshold is 7.23% (active). Consider `CCC(C(=O)NC1CCCC1)N(C(=O)Cn1nnc(-c2ccc(C)o2)n1)c1ccc(OC)c(OC)c1` (stereo unspecified), for which the activation (rescue from dofetilide block), less the hit threshold is -1.5% (inactive).

In the case of `Cc1nc2ccc(C(=O)N/N=C/c3ccc(O)cc3)cc2[nH]1`, the activation (rescue from dofetilide block), less the hit threshold is -13.1% (inactive). Next, `CCCC(C(=O)N1CCOCC1)N1C(=O)C2C3C=CC(C3)C2C1=O` (stereo unspecified): 4.64% (active). For the compound `O=C1c2ccccc2C(=O)N1Cc1cc(-c2ccccc2Cl)no1`, the activation (rescue from dofetilide block), less the hit threshold is 11.4% (active). Next, `COc1ccc(CCc2nnc(CCC(=O)NCc3cnn(-c4ccccc4C)c3)o2)cc1`: -3.52% (inactive). As for `COc1ccc(C2(O)C(=O)Nc3ccccc32)cc1` (stereo unspecified), the activation (rescue from dofetilide block), less the hit threshold is 4.63% (active).

For the compound `COC(=O)[C@H](CC(C)C)NC(=O)N1CCCCC1C` (stereo partly specified), the activation (rescue from dofetilide block), less the hit threshold is -7.74% (inactive). The figure for `C=CCN1C(=O)C(Cc2cccc(Cl)c2)S/C1=N/N=C/c1ccco1` (stereo unspecified) is -5.7% (inactive). In the case of `Cc1ccc(NC(=O)c2cc([N+](=O)[O-])ccc2Cl)c(O)c1`, the activation (rescue from dofetilide block), less the hit threshold is -3.14% (inactive).

Consider `COc1ccc2oc(N)c(C=O)c(=O)c2c1`, for which the activation (rescue from dofetilide block), less the hit threshold is -3.18% (inactive). The figure for `O=C(/C=C/c1ccco1)NC(=S)Nc1ccccc1Br` is 0.92% (inactive); for `C[N+](C)(C)CCNC(=O)c1c(O)c2c([nH]c1=O)CCCC2` it is 4.89% (active); for `CC(C)NC(=O)CCCn1c(=S)[nH]c2cc3c(cc2c1=O)OCO3` it is -9.07% (inactive). The figure for `CCc1ccc(NC(=O)COC(=O)c2cccs2)cc1` is -2.35% (inactive); for `COc1cccc(CNCc2ccc3c(c2)OCO3)c1` it is -1.37% (inactive); for `Cc1ccc2nc(-c3ccncc3)cc(C(=O)Nc3ccncc3)c2c1` it is -6.13% (inactive). With `O=C(NCC1CC1)c1onc(CSc2ccccc2)c1C(=O)NCC1CC1`, the activation (rescue from dofetilide block), less the hit threshold is -9.81% (inactive). Regarding `O=C1CC(c2cccc(F)c2)C2=C(CCCC2=O)N1` (stereo unspecified), the activation (rescue from dofetilide block), less the hit threshold is -5.36% (inactive). Take `Cc1cc2c(cc1S(=O)(=O)NCc1ccc(Cl)cc1)OCC(=O)N2`: the activation (rescue from dofetilide block), less the hit threshold was -9.71% (inactive). The figure for `O=C1Nc2cc(Cl)c(Cl)cc2N(O)N1c1ccccc1Cl` is -11.3% (inactive). `Cc1cccc(C)c1NC(=O)CCS(=O)(=O)c1cccc2nsnc12`: the activation (rescue from dofetilide block), less the hit threshold was -5.88% (inactive). As for `CCC1(C)Cc2c(sc3nc(SC)[nH]c(=O)c23)CO1` (stereo unspecified), the activation (rescue from dofetilide block), less the hit threshold is -9.23% (inactive). Regarding `Cc1ccc(S(=O)(=O)c2c[nH]c3ccc(C)cc3c2=O)cc1`, the activation (rescue from dofetilide block), less the hit threshold was -9.36% (inactive).
